The record followed here is PubChem BioAssay AID1794842 (National Center for Advancing Translational Sciences (NCATS), 2023).

SMILES strings stand for the structures. In all, about 2,800 compounds went through this assay and fewer than 10 were called active. Calls come from the whole dose curve; as a rule, active = well fitted curve in the direction sought with a large enough effect; inconclusive = small, poorly fitted or top-dose-only effect, or another doubt; inactive = no such curve, though single readings can be large or run the other way. The list is a sample of the results.

Metallo-beta-lactamase type 2 (Klebsiella pneumoniae), sequence (C7C422 whole entry, looked up): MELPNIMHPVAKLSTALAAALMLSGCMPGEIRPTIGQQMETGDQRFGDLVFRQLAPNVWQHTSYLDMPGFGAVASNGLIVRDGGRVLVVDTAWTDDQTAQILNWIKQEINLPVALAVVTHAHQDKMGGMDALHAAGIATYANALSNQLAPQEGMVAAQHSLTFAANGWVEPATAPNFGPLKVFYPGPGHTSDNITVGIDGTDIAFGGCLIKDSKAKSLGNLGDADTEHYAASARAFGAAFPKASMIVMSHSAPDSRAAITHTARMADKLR

The test concerns the target Metallo-beta-lactamase type 2 (Klebsiella pneumoniae) (UniProt C7C422). Description: qHTS to identify inhibitors of the New Delhi Metallo-beta-lactamase (NDM): Meropenem screen against the machine-based learning selections. Note: % of control where 0% means no effect. As to conditions: Purified NDM-1, meropenem hydrolysis, absorbance 300 nm; series mostly up to 38.4 µM; activity change, negative = inhibition: at the top concentration. The text has this: Assay Submitter (PI): James Inglese Ph.D., Patricia Dranchak Ph.D., Mahesh Aitha Ph.D. Assay Development and Screening Technology Laboratory (ADST) National Center for Advancing Translational Sciences (NCATS), Rockville, MD National Institute of Health (NIH), Bethesda, Maryland The metallo-beta-lactamases (MBL) are a main antibiotic resistance mechanism evolved by bacteria. There is an urgent clinical need for MBL inhibitors to mitigate this growing threat. To support a machine-based learning study, qHTS has been used to experimentally test inhibitors identified by prediction tools.
PROTOCOL TABLE (as described by Inglese et al., 2007) SEQUENCE No. (e.g., 1, 2, 3, etc.); […] (e.g., enzyme, Incubation, Reagent, etc.); VALUE; DESCRIPTION Primary Screen 1; NDM-1; 4 uL of 3 nM enzyme [2 nM final] in 50 mM HEPES (pH 7.0), 1 uM […], 0.01% Tween20; Use BioRaptr to dispense into two sets of Aurora black, clear bottom high base 1536-well plates 2; Compounds; 23 nL; Use Pin Tool (Wako) to transfer DMSO control and library compounds in DMSO 3; Incubate; >30 min 4a; Reagent; 2 uL of 50 uM nitrocefin [16.7 uM final] to one set of assay plates 4b; Reagent; 2 uL of 150 uM meropenem [50 uM final] to second set of assay plates 5a; Incubate; 15 min 5b; Incubate; 30 min 6a; Detector; Absorbance at 485 nm (bandwidth = 5 nm, 25 flashes/well) on Tecan Infinity 6b; Detector; Absorbance at 300 nm (bandwidth = 5 nm, 25 flashes/well) on Tecan Infinity NOTES (numbers refer to sequence above) 1; Column 1 of each plate received assay buffer without enzyme and columns 2-48 received enzyme for a final assay concentration of 2 nM. 2; Control plate contained DMSO in columns 1, 2, 3, and 4. 3; Compound interaction with enzyme. 4; Nitrocefin and meropenem substrates were prepared in the same assay buffer as step 1 for a final assay concentration of 16.7 uM and 50 uM, respectively, and added to all wells across respective sets of assay plates. 5; Default reader settings were applied for absorbance read at 485 nm (nitrocefin) or 300 nm (meropenem), bandwidth = 5 nm, 25 flashes/well. References: Inglese J, Shamu CE, Guy RK. 2007. Reporting data from high-throughput screening of small-molecule libraries. Nat Chem Biol. doi:10.1038/nchembio0807-438 Yasgar A, Shinn P, Jadhav A, Auld D, Michael S, Zheng W, Austin CP, Inglese J, Simeonov A. 2008. Compound Management for Quantitative High-Throughput Screening. J Lab Autom 13:79 - 89. doi:10.1016/j.jala.2007.12.004
In general terms: qHTS replaces the single test concentration by a dilution series.
For the molecule `Cc1cc(-c2ccccc2)nc(CN2CC[C@@](O)(C3CCC3)[C@H](C)C2)n1`, the “activity change, negative = inhibition” value is 1.38% (inactive). Next, `CCOCCN1C(=O)COC[C@@H]1[C@H](O)c1ccc(NC(=O)Cc2ccccc2)cc1`: -0.552% [at 57.5 µM] (inactive); `COCC(=O)N[C@H]1C[C@H]2C(=O)NC[C@@H](CCC(=O)N3CCN(c4ccccn4)CC3)N2C1`: 5.83% (inactive); `COc1ccc(OC)c(S(=O)(=O)N2CCCC(Cn3c(C)nc4cccnc43)C2)c1` (stereo unspecified): 0.467% (inactive). Next, `O[C@@H]1C[C@@H](c2nc(-c3ccc4c(c3)OCO4)no2)N(Cc2cc3ccccc3o2)C1`: 3.26% [at 57.5 µM] (inactive). To `CC1=C[C@@H](CNC(=O)COCC(=O)O)[C@H](C(C)C)C[C@H]1Cc1nc2ccc(C)cc2[nH]1` belongs 41.1% [at 57.5 µM] (inactive); to `NCCn1cc(C(=O)NCCS(=O)(=O)N2CCCC2)nn1`, -0.385% (inactive); to `C=CCN1CCN(C(=O)[C@@H]2Cc3c[nH]c4cccc(c34)[C@H](CC(C)C)N2)CC1`, 4.68% [at 57.5 µM] (inactive).

As for `COc1ccc(-c2noc([C@@H]3C[C@H](NCc4ccc(N(C)C)cc4)CN3C)n2)cc1`, the “activity change, negative = inhibition” value was -5.46% [at 57.5 µM] (inactive). To `COc1cc(F)cc(-c2cnc3[nH]cc(CC(=O)NCc4cccnc4)c3c2)c1` belongs 1.07% [at 57.5 µM] (inactive); to `Oc1cccc(Nc2cnc3ccc(-c4ccc(F)cc4)nn23)c1`, 11.4% [at 57.5 µM] (inactive); to `CCc1ccc(-c2nc(C3CC(=O)N(c4ccc(C)cc4)C3)no2)cc1` (stereo unspecified), 1.01% (inactive). To `COc1ccc([C@@H](NC(=O)c2ccc3cccc(F)c3n2)C2CC(O)C2)cn1` (stereo partly specified) belongs 3% (inactive).

As to `COc1ccc(Nc2cc3c(cn2)CN(CCc2ccccc2)CCN3)cc1`, the “activity change, negative = inhibition” value is -0.503% [at 57.5 µM] (inactive).

With `COc1ccc(-c2noc([C@@H]3Cc4nc[nH]c4CN3C(=O)Nc3ccc(C)cc3)n2)cc1`, the “activity change, negative = inhibition” value is 7.68% [at 57.5 µM] (inactive). With `CCOC(=O)N1CCN(C(C(=O)O)c2ccc(OC)nc2OC)CC1` (stereo unspecified), the “activity change, negative = inhibition” value was 29% (inactive).

As for `O=C(O)CCC(=O)N1Cc2[nH]cnc2C[C@H]1C(=O)NC1CCCCC1`, the “activity change, negative = inhibition” value is 13% [at 57.5 µM] (inactive).

In the case of `CO[C@H]1[C@H](NC(=O)COc2ccccc2)c2ccccc2C12CCNCC2`, the “activity change, negative = inhibition” value is 1.6% (inactive). Next, `COc1ccc(-c2cc(N3CCCC(NC(=O)c4cccn4C)C3)n[nH]2)cc1` (stereo unspecified): -0.774% (inactive); `CC1=C[C@@H](CNC(=O)c2cncnc2)[C@H](C(C)C)C[C@H]1CC(=O)N(C)Cc1ccccc1`: -0.536% [at 57.5 µM] (inactive). Regarding `CCOCC(=O)N1CCC(N2CC3CC(C2)[C@H]2CCCC(=O)N2C3)CC1` (stereo partly specified), the “activity change, negative = inhibition” value was -2.05% (inactive). Next, `NC(=O)c1cccc(-c2cc3c(cn2)CN(Cc2ccncc2)CCN3)c1`: 0.513% [at 57.5 µM] (inactive). To `Cc1ccc(-c2noc([C@@H]3Cc4nc[nH]c4CN3Cc3ccccc3)n2)cc1` belongs 51.9% [at 57.5 µM] (inactive); to `Cn1cc(-c2cnc(NC(=O)c3c[nH]c4ccccc34)c3c2CCO3)cn1`, 6.8% [at 57.5 µM] (inactive); to `O=C(NCCc1ccc(Cl)cc1)c1nc(-c2cc(Cl)cc(Cl)c2)c2ccccn12`, 0.233% (inactive). With `CCCNC(=O)N(C1CCOCC1)C1CCN(C(=O)Nc2c(F)cccc2F)CC1`, the “activity change, negative = inhibition” value is -4.65% (inactive).
